Rows were chosen to be rich in hits. Some 3% of all compounds tested hit in one or more screens of this group.
p53null 32C kill: kills p53 null cells at the permissive temperature. H1299-neo p53 null cells, ATP luminescence, 24 h, 32C. Potency, µM (top dose mostly 46.1 µM), for inactives: top-dose activity change, negative = cytotoxicity, usual class: cytotoxic. hit rate 0.62% among 55,000. AID 903;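 note: potency is the fitted concentration of half-maximal effect; 0% = DMSO only and -100% = full killing by 100 µM tamoxifen; nearly all actives have a fitted effect of over 55% in size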
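Cells lacking p53 (H1299-neo) are plated at 600 per well and allowed to settle overnight at 37C. Test compounds (up to 46 uM) are added and held 24 hours at 32C, then ATP is quantified by luminescence.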
p53null 39C kill: p53 null cell cytotoxicity, nonpermissive temperature; hit rate 0.97% among 55,000; Potency, µM (top dose mostly 46.1 µM), for inactives: top-dose activity, negative = cell killing, hits mostly cytotoxic; H1299 p53-null (neo) cells, 39C, ATPlite viability, 24 h;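 note: potency is the fitted concentration of half-maximal effect; 0% = DMSO only and -100% = full killing by 100 µM tamoxifen; nearly all actives have a fitted effect of over 50% in size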
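Luminescent ATP signal reported cell survival after H1299 lines (neo, p53 null; or p53 A138V) received up to 46 uM compound and 24 hr incubation at 39C.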
S16 viability: S16 Schwann cell cytotoxicity | Potency, µM (doses to about 57.5 µM), for the others: at the top dose activity change, negative = cytotoxicity, hits mostly cytotoxic | hit rate 0.48% among 43,000 | S16 Pmp22-F2sN Schwann cells viability, CellTiter-Glo, 24 h; note: potency is the fitted concentration of half-maximal effect; % is set by controls: 0 for no effect and ±100 for the full control effect; nearly all actives have a fitted effect of over 65% in size
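Luminescence from CellTiter-Glo, read by CCD camera after a 15 min room-temperature incubation, served as the viability signal. Reporter Schwann cells (S16 Pmp22-F2sN) had been treated with pin-transferred compounds for 24 h at 37C.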
mTORC1 inh: reduces mTORC1 signaling in Tsc2 and p53 null MEF cells | Tsc2-/- p53-/- MEF, phospho-rpS6 immunofluorescence/PI, 24 h | Potency, µM (top dose mostly 38.3 µM), without a hit: top-dose activity change, negative = inhibition, usual class: inhibitors | hit rate 0.78% among 44,000;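 note: potency is the fitted concentration of half-maximal effect; plate controls were DMSO for no effect and rapamycin for full effect; nearly all actives have a fitted effect of over 50% in size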
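Immunofluorescence of rpS6 phosphorylation in Tsc2-/-, p53-/- MEFs after 24 h compound exposure, normalized to propidium iodide signal. Activity is expressed as % positive cells, thresholded with 7.5 nM rapamycin.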
PMP22 txn: PMP22 gene transcription modulation; S16 Pmp22-F2sN Schwann cells (luciferase reporters placed in the Pmp22 gene), FLuc/NLuc coincidence luminescence, 24 h; Potency, µM (highest dose often 57.5 µM), for the others: at the highest dose activity change, negative = inhibition, actives largely listed as inhibitors; hit rate 2% among 43,000; active = clear falling dose curves in both reporters; inconclusive = both reporters move, but less clearly or upward; inactive = either reporter flat; the % is the NLuc reporter signal; note: potency is the fitted concentration of half-maximal effect; % is set by controls: 0 for no effect and ±100 for the full control effect
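S16 Schwann cells carrying FLuc/NLuc coincidence reporter in the Pmp22 3' UTR treated with compound 24 h at 37C; FLuc then NLuc luminescence read sequentially by dual-luciferase reagents.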
OvCa metastasis: inhibitors of ovarian cancer cell adhesion and invasion in omental model | SKOV3ip1-GFP adhesion/invasion on 3D omental model, fluorescence | AID 1963576 | hit rate 0.1% among 46,000 | Potency, µM (doses to about 45.8 µM), for the others: at the top dose activity change, negative = inhibition, actives largely listed as inhibitors;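 note: potency is the fitted concentration of half-maximal effect; plate controls were DMSO wells for no effect and tomatine positive control wells for full effect; nearly all actives have a fitted effect of over 65% in size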
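qHTS, 4-pt dose (0.36-46 umol/L); SKOV3ip1-GFP, 1,200 cells/well, no FBS; primary omental fibroblast/mesothelial co-culture 48 h pre-grown; 2 h RT + 16 h 37 C; PBS wash, 4% PFA; GFP count 488/509 nm.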
NLuc saturating: inhibits NanoLuc at saturating substrate, PMP22 counter-screen | shares compounds with PMP22 txn | Secreted NLuc enzyme (filtered S16 cell medium), Nano-Glo luminescence | Potency, µM (titrated, usually from 57.5 µM), inactives show at the highest dose activity change, negative = inhibition, actives largely listed as inhibitors | hit rate 4% among 690 | AID 1508638; note: potency is the fitted concentration of half-maximal effect; % is set by controls: 0 for no effect and ±100 for the full control effect
NLuc Km ctr: inhibits NanoLuc under Km conditions, PMP22 counter-screen | Potency, µM (doses to about 57.5 µM), inactives show at the top dose activity change, negative = inhibition, usual class: inhibitors | shares compounds with PMP22 txn | hit rate 5% among 690 | secreted NLuc enzyme, coelenterazine luminescence, Km conditions; note: potency is the fitted concentration of half-maximal effect; % is set by controls: 0 for no effect and ±100 for the full control effect
FLuc counter: counter-screen for PMP22 expression modulators: firefly luciferase inhibition; 690 tested, under 10 active; AID 1508640; shares compounds with PMP22 txn; Potency, µM (top dose mostly 57.5 µM), inactives show at the top dose activity, negative = inhibition, actives largely listed as inhibitors; purified P. pyralis FLuc, luminescence, 10 min; note: % of control where 0% means no effect
Target sequence (P08659 whole entry, looked up): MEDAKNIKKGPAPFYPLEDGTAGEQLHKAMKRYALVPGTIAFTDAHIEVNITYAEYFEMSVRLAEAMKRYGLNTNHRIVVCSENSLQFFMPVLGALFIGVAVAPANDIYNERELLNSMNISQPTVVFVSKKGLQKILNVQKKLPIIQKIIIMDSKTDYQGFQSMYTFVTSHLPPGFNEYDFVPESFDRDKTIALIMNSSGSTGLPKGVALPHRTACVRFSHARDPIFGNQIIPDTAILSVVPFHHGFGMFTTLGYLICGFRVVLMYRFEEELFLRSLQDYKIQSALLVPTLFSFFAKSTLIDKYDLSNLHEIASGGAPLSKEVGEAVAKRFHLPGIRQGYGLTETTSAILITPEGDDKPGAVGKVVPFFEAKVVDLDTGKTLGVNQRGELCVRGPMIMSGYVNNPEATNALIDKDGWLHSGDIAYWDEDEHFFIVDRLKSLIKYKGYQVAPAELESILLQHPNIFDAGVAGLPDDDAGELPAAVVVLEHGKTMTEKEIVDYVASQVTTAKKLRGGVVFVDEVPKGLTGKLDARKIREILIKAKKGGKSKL
S16 F2sN tox cnf: S16 Schwann cell cytotoxicity, confirmatory; hit rate 7% among 690; S16 Schwann cells viability, CellTiter-Glo ATP luminescence, 24 h; shares compounds with PMP22 txn; Potency, µM (series often up to 57.5 µM), without a hit: at the top dose activity change, negative = viability loss, usual class: cytotoxic; note: potency is the fitted concentration of half-maximal effect; % is set by controls: 0 for no effect and ±100 for the full control effect
PMP22 txn cnf: confirmation of modulators of PMP22 gene transcription in S16 cells. AID 1508646. S16 Schwann cells Pmp22-F2sN, dual luciferase, 24 h. hit rate 22% among 690. shares compounds with PMP22 txn. Potency, µM (titrated, usually from 57.5 µM), without a hit: top-dose activity change, negative = inhibition, hits mostly inhibitors; active = clear falling dose curves in both reporters; inconclusive = both reporters move, but less clearly or upward; inactive = either reporter flat; the % is the FLuc reporter signal; note: potency is the fitted concentration of half-maximal effect
* hit, by the source's call; i = inactive; u = inconclusive; x = no result given. Unless noted, calls come from the whole dose curve; as a rule, active = well fitted curve in the direction sought with a large enough effect; inconclusive = small, poorly fitted or top-dose-only effect, or another doubt; inactive = no such curve, though single readings can be large; an effect the other way counts as inactive or inconclusive.

SMILES	p53null 32C kill	p53null 39C kill	S16 viability	mTORC1 inh	PMP22 txn	OvCa metastasis	NLuc saturating	NLuc Km ctr	FLuc counter	S16 F2sN tox cnf	PMP22 txn cnf
O=C(NCCc1ccccc1)c1c[nH]c2ccc(S(=O)(=O)Nc3ccc(F)cc3F)cc2c1=O	15%	2%	2%	6%	-34%	-5%	x	x	x	x	x
CC(=O)Nc1cc(NC(C)=O)cc(-c2nc3ccccc3[nH]2)c1	5%	31%	u	-14%	7.3µM*	u	u	u	-16%	16%	-7%
CO[C@H]1C[C@@H]2CC[C@@H](C)[C@@](O)(O2)C(=O)C(=O)N2CCCC[C@@H]2C(=O)O[C@H]([C@H](C)C[C@@H]2CC[C@H](OC(=O)C(C)(CO)CO)[C@H](OC)C2)CC(=O)[C@H](C)C=C(C)[C@@H](O)[C@@H](OC)C(=O)[C@H](C)C[C@H](C)C=CC=CC=C1C	x	x	x	x	x	0%	x	x	x	x	x
Cc1ccc(/C=C/c2onc(C)c2S(=O)(=O)N2CCC(C(=O)NCC(C)c3ccccc3)CC2)cc1 (centres undefined)	-2%	8%	27%	2%	13µM*	i	-3%	-1%	7%	2%	u
CC1=Nc2cc(C(=O)NC3CCCC3)ccc2Sc2ccc(C)cc21	1%	u	2%	u	7.8µM*	9%	-10%	4%	-7%	15%	u
CCOC(=O)[C@@H](N)Cc1ccc(-c2cc(O[C@H](c3ccc(Cl)cc3-n3ccc(C)n3)C(F)(F)F)nc(N)n2)cc1	x	x	x	x	x	-12%	x	x	x	x	x
NC(=O)c1ccc(-c2nc(-c3ccc4c(c3)OCCO4)c(-c3ccccn3)[nH]2)cc1	x	x	x	x	x	7%	x	x	x	x	x
COc1cc2c(cc1Cc1cccc(Cl)c1F)c(=O)c(C(=O)O)cn2[C@H](CO)C(C)C	x	x	x	x	x	-13%	x	x	x	x	x
